# D1 antag = human D1 dopamine receptor antagonism. P21728. HEK293 TREx D1 cells, calcium flux, dopamine EC80; hits give low values. activity change, negative = inhibition, % at 10 µM. 360,000 compounds, 3.2% hits. AID 504652; in the data active = activity change below about -30%; also: % is scaled to controls: 0 for no effect and ±100 for the full control effect
#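 Inducible Hek293 Trex D1 cells (tetracycline, overnight, 30 C). Calcium dye 30–90 min RT. Antagonist mode: EC80 dopamine added after 180 s compound read.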
# D1 ag = human D1 receptor agonism; P21728; HEK293 T-REx D1 cells, calcium flux, agonist mode; activation, % at 2 µM; 360,000 compounds, 1% hits; also: 0% is about no effect
#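 Agonism was scored from calcium flux recorded over 180 s (1 read/s) after pintool compound addition, following a 10-cycle baseline. Cells were inducible force-coupled HEK293 TREx D1, plated overnight at 30 C and loaded with no-wash calcium dye.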
# TRHR agonist-1 = TRH receptor (human) agonism | P34981 | TRHR cells, calcium flux fluo-8, FDSS agonist mode | activation, % at 2 µM | 360,000 compounds, 0.18% hits; also: 0% is about no effect
# Target sequence (P34981 whole entry, looked up): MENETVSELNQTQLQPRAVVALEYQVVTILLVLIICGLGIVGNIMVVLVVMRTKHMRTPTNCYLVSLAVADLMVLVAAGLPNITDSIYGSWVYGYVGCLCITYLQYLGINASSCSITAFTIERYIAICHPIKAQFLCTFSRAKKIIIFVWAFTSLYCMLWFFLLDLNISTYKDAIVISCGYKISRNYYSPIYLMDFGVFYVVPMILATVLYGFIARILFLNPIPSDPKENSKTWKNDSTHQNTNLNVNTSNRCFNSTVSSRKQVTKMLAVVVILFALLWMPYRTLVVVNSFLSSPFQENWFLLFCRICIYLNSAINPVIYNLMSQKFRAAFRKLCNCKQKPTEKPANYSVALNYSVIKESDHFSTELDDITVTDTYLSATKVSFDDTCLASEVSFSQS
#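 Agonist-mode FDSS calcium read (Ex 480/Em 530, 1 s cycles) in 1536-well TRHR cells with fluo-8 dye, after 10-cycle baseline and 23 nL compound addition; TRH at EC20 (10 nM final) added afterwards for the enhancer phase.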
# TRHR enhancer-1 = TRH receptor (human) allosteric enhancement; TRHR cells, fluo-8 calcium fluorescence, EC20 TRH enhancement; enhancement, % at 2 µM; 360,000 compounds, 0.66% hits; in the data active = enhancement above about 30%; also: 0% is about no effect
#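 Enhancer read-out: after compound pinning and an initial kinetic agonist-mode read, an EC20 of TRH (10 nM final) was injected and fluo-8 calcium signal (Ex 480/Em 530) followed at 1 s/cycle for 100 cycles in TRHR-expressing cells.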
# D1 PAM = enhances dopamine response at the human D1 receptor | P21728 | HEK293 TREx D1 cells, calcium flux, dopamine EC20 potentiation | potentiation, % at 10 µM | 360,000 compounds, 0.036% hits; in the data active = potentiation above about 30%; also: 0% is about no effect
# TRHR enhancer-2 = confirmation of human TRH receptor allosteric enhancers. shares compounds with TRHR enhancer-1. TRH receptor cell assay, enhancer confirmation qHTS. activity change, negative = inhibition, % at 46.1 µM. 970 tested, under 10 active; active = well fitted curve in the direction sought with a large enough effect; inconclusive = small, poorly fitted or top-dose-only effect, or another doubt; inactive = no such curve, though single readings can be large; an effect the other way counts as inactive or inconclusive;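 also: compound effect scored on response to added TRH at EC20 of 10 nM; 0% is about no effect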
# TRHR agonist-2 = human TRH receptor agonism confirmation; AID 493078; Potency, µM (top dose mostly 46.1 µM), for the others: at the highest dose activation, usual class: activators; 970 compounds, 8% hits; TRHR-expressing cells, agonist activation read-out; shares compounds with TRHR enhancer-1; active = well fitted curve in the direction sought with a large enough effect; inconclusive = small, poorly fitted or top-dose-only effect, or another doubt; inactive = no such curve, though single readings can be large; an effect the other way counts as inactive or inconclusive; also: potency is read from the fitted curve at half-maximal effect; 0% is about no effect; nearly all actives have a fitted effect of over 75% in size
# Active calls of the source: *; ? = inconclusive; . = not tested or not shown. Rows were chosen to be rich in hits. Some 4.7% of all compounds tested hit in one or more screens of this group. Rule as the data show it, unless noted: active = activation above about 30%; inactive = the rest.
SMILES,D1 antag,D1 ag,TRHR agonist-1,TRHR enhancer-1,D1 PAM,TRHR enhancer-2,TRHR agonist-2
COc1ccc(CN(C(=O)c2snc(C(N)=O)c2N)C(C(=O)NC2CCCC2)c2ccc(OC)cc2)cc1 (centres undefined),10,9,-1,7,-5,.,.
CSc1ccc(S(=O)(=O)Nc2ccccc2C(=O)N2CCOCC2)cc1,-8,2,-1,13,3,.,.
Cc1ccc(-c2nnc(Nc3ccc(CC(N)=O)cc3)c3ccccc23)cc1S(N)(=O)=O,2,2,0,52*,1,-5,3%
Cc1cc(NC(=O)CCC(=O)N(Cc2ccco2)C(C(=O)NC2CCCCC2)c2cccs2)no1 (centres undefined),4,3,-1,-2,0,.,.
N#C/C(=C\c1ccc(-c2ccc(Cl)c(C(=O)O)c2)o1)c1nc2ccccc2[nH]1,10,14,26,3,0,.,.
N#Cc1ccc(-c2cccnc2)nc1SCC(=O)c1ccccc1,-28,108*,38*,-3,0,-5,5%
COc1ccccc1CNC(=O)C/C(C)=N/NC(=O)Cc1ccccc1,-7,2,1,41*,4,-4,1%
CS(=O)(=O)Oc1ccc2c(c1)O/C(=C\c1cccnc1)C2=O,1,2,0,-1,1,.,.
O=C(NCc1ccc(F)cc1)c1cnc2n(c1=O)CCS2,-37*,1,0,1,-3,.,.
O=S(=O)(NCC(c1ccco1)N1CCN(c2ccc(F)cc2)CC1)c1ccc(F)cc1 (centres undefined),-34*,0,0,0,-5,.,.
COc1ccc(N2CCN(C(=O)c3cc(-c4ccc(C)c(F)c4)on3)CC2)cc1,-17,10,0,-1,-2,.,.
Cc1ccccc1OCC(O)CN1CCCCC1 (centres undefined),-9,6,0,43*,0,-5,1%
CC(=O)N1c2ccc(S(=O)(=O)Nc3ccc(Cl)cc3C)cc2CC1C (centres undefined),-17,14,1,-5,-5,.,.
O=C(COc1ccc(Br)cc1)OCCN1CCCCC1,5,2,30*,0,-3,-6,1%
COc1ccccc1/C=C1\C(=O)Nc2ccccc21,2,1,0,41*,-4,-9,-1%
CCc1nnc(NC(=O)CCC(=O)N2CCN(Cc3cc(Cl)ccc3OC)CC2)s1,7,4,0,64*,-7,0,2%
COc1ccc(-c2n[nH]c3c2CN(C(=O)c2ccccc2)CC3)cc1,-5,2,-1,15,-4,.,.
CCC1Oc2ccc(C)cc2N(CC(=O)NCc2ccc(OC)cc2)C1=O (centres undefined),-14,3,-1,-13,1,.,.
CCc1ccc(NC(=O)Cc2c(C(=O)O)c(C)cn2C)cc1,-3,0,0,15,4,.,.
CCCCn1cc(S(=O)(=O)c2ccc(OC)cc2)c(=O)c2cc(F)c(N3CCOCC3)cc21,-2,-1,0,15,-3,.,.
Cc1cccc(-n2c(N)cc(=O)nc2SCC(=O)Nc2ccccc2)c1,10,3,1,45*,9,-5,?
Cc1cccc(NS(=O)(=O)c2ccc(C(=O)NCC3CCCO3)cc2)c1C (centres undefined),-15,14,1,-5,-7,.,.
O=C(Cn1cnc2c(nnn2Cc2ccccc2)c1=O)N1CCN(c2ccccc2)CC1,7,1,-1,89*,-2,-4,0%
Nc1ccc(C(=O)OCC(=O)NC(=O)c2ccccc2)cc1[N+](=O)[O-],-2,8,4,55*,3,-5,6%
Cc1cccc(OCc2nnc(SC(C)C(=O)O)n2Cc2ccccc2)c1 (centres undefined),-19,2,1,41*,-8,12,-1%
SMILES,D1 antag,D1 ag,TRHR agonist-1,TRHR enhancer-1,D1 PAM,TRHR enhancer-2,TRHR agonist-2
CCOc1ccc(S(=O)(=O)Nc2cccc(C(=O)NCC3CCCO3)c2)cc1 (centres undefined),-39*,3,0,47*,-8,-9,1%
Cc1c(Nc2nc(-c3cccc([N+](=O)[O-])c3)cs2)c(=O)n(-c2ccccc2)n1C,2,0,0,48*,-3,-1,1%
Cc1ccc2c(c1)N(C(=O)c1ccc(F)cc1)C(C)(C)CC2(C)c1ccccc1 (centres undefined),4,1,-1,-5,2,.,.
O=C(NC1CC1)C1=NOC(CNc2ncc(C(F)(F)F)cc2Cl)C1 (centres undefined),1,1,1,46*,2,-5,2%
Cc1c(C)c2ccc(OCC(=O)N3CC[C@@]4(O)CCCC[C@H]4C3)cc2oc1=O,-11,2,0,5,1,.,.
O=[S+]([O-])(/C=C/c1nc(Nc2cc(F)cc(F)c2)c2ncn(CC(F)F)c2n1)c1ccccc1,4,0,0,-1,3,.,.
CCOc1ccc(NC(=O)CN2C(=O)COc3ccc(Cl)cc32)cc1,-59*,2,0,14,-2,.,.
O=S(=O)(c1ccc(F)cc1)N(CC(O)Cn1c2ccccc2c2ccccc21)c1ccccc1 (centres undefined),17,4,1,0,6,.,.
Cc1nc(NCCCn2ccnc2)c2ccccc2n1,-1,1,0,-8,-9,.,.
CCCc1cc(=O)oc2c(C)c(OCC(=O)NCCN3CCOCC3)ccc12,6,0,-1,54*,-5,7,-1%
CC(C)(C)c1ccc(OCCC(=O)Nc2cccc(S(=O)(=O)N3CCOCC3)c2)cc1,-7,30,1,44*,-3,5,0%
O=C(CN1C(=O)C2(SCC(=O)N2c2cccc(F)c2)c2ccccc21)NCCc1ccccc1 (centres undefined),19,0,-2,6,-2,.,.
CCOc1ccccc1NC(=O)NC(CC)c1c(-n2cccc2)sc2c1CCN(C)C2 (centres undefined),6,2,0,6,4,.,.
CCCS(=O)(=O)N1CCCC(C(=O)NCCCOC)C1 (centres undefined),-11,-5,0,-5,-3,.,.
Cn1c(=O)c(=O)n(C)c2cc(S(=O)(=O)CCC(=O)Nc3ccc(F)cc3)ccc21,19,0,0,1,1,.,.
COc1cc(/C=C2\SC(=S)N(NS(=O)(=O)c3ccc(C)cc3)C2=O)ccc1O,-9,82*,36*,-5,4,-3,?
CC(=O)c1ccc(NS(=O)(=O)c2ccc(C)cc2)cc1,4,4,0,-4,2,.,.
COc1cccc(CNC(=O)C2CCN(S(=O)(=O)c3ccc4c(c3)CCCN4C(C)=O)CC2)c1,10,0,0,-2,0,.,.
CCN(C(=O)COC(=O)/C=C/c1ccccc1Cl)c1c(N)n(Cc2ccccc2)c(=O)[nH]c1=O,4,1,1,52*,2,-3,2%
CCc1ccc(N2C(=O)CC(c3ccc(F)cc3)C3=C2COC3=O)cc1 (centres undefined),-17,5,0,73*,-5,-6,1%
CCOC(=O)c1cnc2ccc(Cl)cc2c1Nc1ccc(S(=O)(=O)Nc2ncccn2)cc1,7,0,0,6,-5,.,.
COC(=O)c1cccc(NC(=O)CN2CCc3ccccc3C2)c1,-9,3,0,71*,0,-4,6%
